Compounds with a hit are over-represented: about 9.9% of the library has one in this group of screens.
SW480 rereplic: A quantitative high throughput screen for small molecules that induce DNA re-replication in SW480 colon adenocarcinoma cells; SW480 DNA re-replication, Hoechst DNA content imaging, 48 h; Potency, µM (doses to about 46.1 µM), actives largely listed as activators; 1.8% of 340,000 active; note: nearly all actives have a fitted effect of over 55% in size
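Cells (250 per well) received 23 nL compound or DMSO by pin tool and were kept 48 hr at 37 C, 5% CO2. Nuclei were then stained with Hoechst for 40 min and scanned for DNA content.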
KB-3-1 cytotox: qHTS assay for MDR1-selective chemotherapeutics: Primary screen using the parental adenocarcinoma cell KB-3-1; KB-3-1 viability, CellTiter-Glo ATP luminescence, 72 h; Potency, µM (top dose mostly 46.1 µM), actives largely listed as cytotoxic; 1.4% of 400,000 active; note: nearly all actives have a fitted effect of over 60% in size
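Cells are dispensed, compounds pinned in, plates held at 37 °C for 72 h, then CellTiter-Glo is added and luminescence read after 10 minutes. Cell line: parental KB-3-1 in phenol-red-free DMEM, 10% FBS.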
IL-1B inflam inh: qHTS for Inhibitors of Inflammasome Signaling: IL-1-beta AlphaLISA Primary Screen. AID 743279, 2014. activity change, % at 57.5 µM. 4.7% of 360,000 active. THP-1 LPS/ATP IL-1B secretion, AlphaLISA, 16 h; stronger effect = lower value; in the data active = activity change below about -50%; inconclusive = mostly about -30% to -49%
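THP-1 cells pretreated 1 hr with compounds (up to 57.5 uM final), then stimulated with LPS (250 ng/mL final) plus ATP (1.25 mM final); secreted IL-1B measured by AlphaLISA after 16 hr, decreased signal indicating inhibition.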
MCF10A rerep: A quantitative high throughput screen for small molecules that induce DNA re-replication in MCF 10a normal breast cells; MCF 10A DNA re-replication, Hoechst nuclear intensity, 48 h; Potency, µM (highest dose often 46.1 µM), hits mostly activators; 2.9% of 350,000 active; note: nearly all actives have a fitted effect of over 50% in size
KB-V1 MDR tox: qHTS assay for MDR1-selective chemotherapeutics: Primary screen using the drug-selected MDR subline cells KB-V1; KB-V1 MDR cells viability, CellTiter-Glo, 72 h; Potency, µM (top dose mostly 46.1 µM), actives largely listed as cytotoxic; 3.4% of 400,000 active; AID 1347076, 2019; note: nearly all actives have a fitted effect of over 60% in size
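Cytotoxicity via CellTiter-Glo luminescence after 72 h compound exposure at 37 degrees C. Cells: drug-selected KB-V1 line, DMEM phenol-red free plus 10% FBS. Compounds tested at multiple concentrations; normalized data fitted to concentration-effect curves.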
Each line names hits and unclear results; the compound was inactive in the other large screens; ! = a repeat was not active. Unless noted, calls come from the whole dose curve; as a rule, active = well fitted curve in the direction sought with a large enough effect; inconclusive = small, poorly fitted or top-dose-only effect, or another doubt; inactive = no such curve, though single readings can be large; an effect the other way counts as inactive or inconclusive.

O=C(Nc1ncc([N+](=O)[O-])s1)c1ccc2c(c1)OCO2	KB-3-1 cytotox 23.1µM, KB-V1 MDR tox inconclusive
Cc1ccc(C(=O)OCC(=O)Nc2ccc(C)c(S(=O)(=O)N3CCCCC3)c2)c(O)c1	none (no result: SW480 rereplic, MCF10A rerep)
O=Cc1ccccc1OCCCOc1cccc2cccnc12	MCF10A rerep 18µM
COC(=O)c1[nH]c2cc(C)ccc2c1NC(=O)CN1CCOCC1	none
COc1ccc(-n2c(SCC(=O)C(C)(C)C)nc3c(sc(=S)n3-c3ccccc3)c2=O)c(OC)c1	none
Cc1ccc(C)c(OCC(=O)N/N=C/c2c(C)nn(-c3ccccc3)c2Cl)c1C	SW480 rereplic inconclusive, KB-3-1 cytotox inconclusive, MCF10A rerep inconclusive, KB-V1 MDR tox 8.2µM
O=C(CN1CCN(CC(=O)Nc2ccccc2Cl)CC1)Nc1ccc(F)c(F)c1	SW480 rereplic inconclusive
COCCCNCCCCOc1c(Cl)cc(C)cc1Br	KB-V1 MDR tox inconclusive
O=C(CSc1ccccc1C(=O)NCc1ccccc1)NC12CC3CC(CC(C3)C1)C2	SW480 rereplic inconclusive, KB-3-1 cytotox inconclusive, IL-1B inflam inh inconclusive, MCF10A rerep inconclusive, KB-V1 MDR tox 5.8µM
c1ccc2c(c1)nc(N1CCCCC1)c1ccccc12	none (no result: IL-1B inflam inh)
COc1cccc(Cl)c1NC(=O)N1CCc2c([nH]c3ccccc23)C1C(F)(F)F (stereo unspecified)	SW480 rereplic inconclusive, MCF10A rerep 5.8µM
CCC(=O)NC(c1ccc(C)cc1)c1cc(Cl)c2cccnc2c1O (stereo unspecified)	SW480 rereplic inconclusive, KB-3-1 cytotox inconclusive, KB-V1 MDR tox inconclusive (no result: IL-1B inflam inh)
COc1ccc(/C=N/Nc2ccccn2)cc1O	none
CC[N+](C)(C)CC/C=C1/c2ccccc2Sc2ccc(Cl)cc21	none (no result: IL-1B inflam inh)
CCOC(=O)c1sc(CS(=O)(=O)c2ccc(Cl)cc2)nc1C	SW480 rereplic inconclusive, MCF10A rerep inconclusive
O=Cc1c(-c2ccc(Cl)cc2)oc2ccc(O)cc12	KB-3-1 cytotox inconclusive, IL-1B inflam inh -55.5, KB-V1 MDR tox inconclusive
COc1ccc(-c2csc(Nc3ccc(S(N)(=O)=O)cc3)n2)cc1OC	SW480 rereplic inconclusive, IL-1B inflam inh -64, MCF10A rerep inconclusive
Cc1ccc(CCNC(=O)c2cn(C)c3ccc(S(=O)(=O)N4CCC(C)CC4)cc3c2=O)cc1	KB-3-1 cytotox inconclusive (no result: SW480 rereplic, IL-1B inflam inh, MCF10A rerep)
CCOc1ccc(N(CC(=O)N2CCN(c3ccc(F)cc3)CC2)S(=O)(=O)c2c(C)noc2C)cc1	SW480 rereplic 23.1µM
CCN(CC)c1ccc(C(=S)NC2CCCCC2)cc1	SW480 rereplic inconclusive, KB-3-1 cytotox inconclusive, IL-1B inflam inh -62.9, MCF10A rerep inconclusive, KB-V1 MDR tox inconclusive
COc1ccc(NC(=O)CSc2ccc3nnc(CCNC(=O)c4ccccc4)n3n2)cc1OC	none (no result: KB-3-1 cytotox, KB-V1 MDR tox)
CCCCN1C(=O)C(CC(=O)NCCCCc2ccccc2)CC(C(=O)N(C)C)=C1C (stereo unspecified)	none (no result: SW480 rereplic, MCF10A rerep)
Cc1cc(NC(=O)COC(=O)c2ccc(S(=O)(=O)N3CCCc4ccccc43)cc2)no1	SW480 rereplic 14.6µM, KB-3-1 cytotox 14.6µM, MCF10A rerep 9.2µM, KB-V1 MDR tox inconclusive
COC(=O)c1cc(C(=O)OC)cc(-n2c(C)cc(C=O)c2C)c1	IL-1B inflam inh -66
Clc1ccc2nnc(Cl)n2n1	none
Cc1cc(/C=C/c2c(C)cnc3ccccc23)ccc1N(C)C	KB-3-1 cytotox inconclusive, KB-V1 MDR tox 16µM (no result: SW480 rereplic, IL-1B inflam inh, MCF10A rerep)
OC(CNCc1ccccn1)c1ccccc1 (stereo unspecified)	KB-V1 MDR tox inconclusive
O=C1NC(=S)SC1=Cc1ccc2c(c1)OCO2	KB-3-1 cytotox inconclusive, MCF10A rerep inconclusive, KB-V1 MDR tox inconclusive
CC(Oc1ccc2ccccc2c1)C(=O)NNC(=O)Nc1ccccc1F (stereo unspecified)	IL-1B inflam inh -50
O=C(Nc1ccc(Cl)c(Cl)c1)Nc1cc(S(=O)(=O)N2CCOCC2)ccc1N1CCCC1	KB-3-1 cytotox inconclusive, IL-1B inflam inh -60
COc1ccc(N=C2SC(C(=O)N3CCN(c4ccccc4)CC3)CC(=O)N2C)cc1 (stereo unspecified)	none
Cn1nc(C(F)(F)F)c(C#N)c1N1CCN(c2ccccc2F)CC1	KB-3-1 cytotox inconclusive, MCF10A rerep inconclusive
CN1CCN(c2ccccc2NC(=O)c2ccc(N3CCCC3)c([N+](=O)[O-])c2)CC1	IL-1B inflam inh -78
O=C(CSc1nc2ccccc2[nH]1)NCc1ccco1	MCF10A rerep inconclusive
CCOc1ccc(C2C(C(N)=O)=C(C)Nc3nc(-c4cccc(Cl)c4)nn32)cc1OC (stereo unspecified)	KB-V1 MDR tox inconclusive (no result: SW480 rereplic, IL-1B inflam inh, MCF10A rerep)
Nc1c(-c2ccccc2)c(CSc2nc3ccccc3[nH]2)nn1-c1ccc(Cl)cc1	KB-3-1 cytotox inconclusive, IL-1B inflam inh inconclusive
Cc1c(CN2CCC(CO)(Cc3cccc(C(F)(F)F)c3)CC2)c2ccccc2n1C	SW480 rereplic inconclusive, KB-3-1 cytotox inconclusive, IL-1B inflam inh -94, MCF10A rerep inconclusive, KB-V1 MDR tox inconclusive
CCOCCOC(=O)c1[nH]c2c(c1C)C(=O)CC(c1ccc(OC)c(OC)c1)C2 (stereo unspecified)	KB-V1 MDR tox inconclusive
Cc1nc(NC(=O)C(C)(C)C)sc1-c1nc(N)sc1-n1cc(-c2ccccc2)nn1	none (no result: SW480 rereplic, MCF10A rerep)
CCCCN(c1ccccc1)S(=O)(=O)c1cccc2cccnc12	KB-V1 MDR tox inconclusive
CC(C)C(NCC(=O)Nc1ccccc1C(=O)NC1CC1)c1ccccc1 (stereo unspecified)	none
COC(=O)/C=c1\sc2ncnn2c1=O	MCF10A rerep 11.2µM
COc1ccc(NC(=O)C2Cc3ccccc3C(=O)O2)cc1 (stereo unspecified)	none
N#CCCN(Cc1ccccc1)C(c1ccnc2ccccc12)c1nnnn1-c1ccc2c(c1)OCCO2 (stereo unspecified)	KB-V1 MDR tox inconclusive (no result: SW480 rereplic, MCF10A rerep)
COc1cc2sc3cc(NCC[C@@H]4CCCN4C)ccc3c(=O)c2cc1OC	SW480 rereplic inconclusive, IL-1B inflam inh -59.6, MCF10A rerep inconclusive
Cc1nc(Nc2ccc(Cl)cc2)c2nnn(Cc3ccccc3)c2n1	MCF10A rerep 23µM, KB-V1 MDR tox inconclusive
O=C(O)CCCN1C(=O)/C(=C/C=C/c2ccco2)SC1=S	IL-1B inflam inh inconclusive
O=S(=O)(Nc1ccc(-c2nc3cccnc3s2)cc1)c1ccccc1F	SW480 rereplic 23µM, MCF10A rerep inconclusive
O=C(O)COC(=O)Cc1ccccc1Nc1c(Cl)cccc1Cl	none
COc1ccc(C=NNC(=S)NC23CC4CC(CC(C4)C2)C3)cc1OC	SW480 rereplic inconclusive, KB-3-1 cytotox inconclusive, MCF10A rerep 9.2µM, KB-V1 MDR tox 2.91µM
CCn1ncc(CN2CCCC(C(=O)c3cccc(OC(C)C)c3)C2)c1C (stereo unspecified)	MCF10A rerep 23µM
O=C(CSc1nnc(COc2ccc(F)cc2)o1)N1c2ccccc2CCc2ccccc21	MCF10A rerep inconclusive, KB-V1 MDR tox 6.5µM
